Compound activity: PubChem, National Center for Advancing Translational Sciences (NCATS)
Pol kappa inh: inhibitors of human DNA polymerase kappa; purified Pol kappa, fluorescent DNA synthesis assay, 10 min; actives 0.53% (n = 400,000); Q9UBT6; AID 588579; Potency, µM (series often up to 107 µM), without a hit: at the highest dose activity, negative = inhibition, most hits filed as inhibitors; also: potency is read from the fitted curve at half-maximal effect; % is scaled to controls: 0 for no effect and ±100 for the full control effect
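Kinetic fluorescence screen: compound preincubated 15 min RT with 10 nM enzyme; 50 nM substrate (final) initiates; reads at 0/10 min.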
PI5P4K alpha inh: inhibitors of human PI5P4K alpha | max response, % | actives 1.2% (n = 330,000) | PI5P4Kalpha enzyme, ADP-Glo luminescence, 60 min; hits give low values | AID 652105; active = max response of -50% or lower; inconclusive = between -30% and -50%; inactive = -30% or higher; also: value at the top dose of about 77 µM; % is scaled to controls: 0 for no effect and ±100 for the full control effect
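Enzyme plus substrate dispensed, test compounds pinned in, then ATP (5 microM final) added. After 60 min at RT, ADP-Glo reagent 1 for 45 min and reagent 2 for 30 min preceded luminescence imaging.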
FEN1 inhibitor: blocks human flap endonuclease 1; P39748; Recombinant FEN1 flap cleavage, fluorescence, 15 min; Potency, µM (top dose mostly 114 µM), for the others: at the highest dose activity change, negative = inhibition, most hits filed as inhibitors; actives 0.35% (n = 390,000); AID 588795; also: potency is read from the fitted curve at half-maximal effect; % is scaled to controls: 0 for no effect and ±100 for the full control effect; nearly all actives have a fitted effect of over 65% in size
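FEN1 at 10 nM, compound pretreatment for 15 min (room temperature), 50 nM final substrate to initiate; endpoint reads at 0 and 15 min; DMSO-only plates used as vehicle background.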
Pol eta inh: inhibitors of human DNA polymerase eta; Q9Y253; recombinant Pol eta, fluorescent DNA replication assay; Potency, µM (highest dose often 114 µM), for the others: top-dose activity change, negative = inhibition, usual class: inhibitors; actives 1.2% (n = 390,000); also: potency is read from the fitted curve at half-maximal effect; % is scaled to controls: 0 for no effect and ±100 for the full control effect
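Pol eta (10 nM) was preincubated with compounds for 15 min at room temperature, after which fluorescent replication substrate (50 nM final) was added to start the reaction. Fluorescence was read kinetically at 0 and 10 min.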
POLB inh: blocks human DNA polymerase beta activity. P06746. Pol beta primer extension/strand displacement, fluorescence kinetic. Potency, µM (titrated, usually from 114 µM), for inactives: at the top dose activity change, negative = inhibition, usual class: inhibitors. actives 1.3% (n = 340,000). AID 485314; also: potency is read from the fitted curve at half-maximal effect; % is scaled to controls: 0 for no effect and ±100 for the full control effect
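Preincubation: enzyme (10 nM) with compound, 15 min, RT. Reaction: substrate added to 50 nM final. Reads: 0 and 10 min. Analysis: normalized, Hill fit.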
POLI inh: blocks human DNA polymerase iota activity; Q9UNA4; actives 1% (n = 390,000); Potency, µM (top dose mostly 115 µM), for the others: at the top dose activity, negative = inhibition, hits mostly inhibitors; Pol iota fluorescent replication assay, 10 min; also: potency is read from the fitted curve at half-maximal effect
Target sequence (Q9UNA4 whole entry, looked up): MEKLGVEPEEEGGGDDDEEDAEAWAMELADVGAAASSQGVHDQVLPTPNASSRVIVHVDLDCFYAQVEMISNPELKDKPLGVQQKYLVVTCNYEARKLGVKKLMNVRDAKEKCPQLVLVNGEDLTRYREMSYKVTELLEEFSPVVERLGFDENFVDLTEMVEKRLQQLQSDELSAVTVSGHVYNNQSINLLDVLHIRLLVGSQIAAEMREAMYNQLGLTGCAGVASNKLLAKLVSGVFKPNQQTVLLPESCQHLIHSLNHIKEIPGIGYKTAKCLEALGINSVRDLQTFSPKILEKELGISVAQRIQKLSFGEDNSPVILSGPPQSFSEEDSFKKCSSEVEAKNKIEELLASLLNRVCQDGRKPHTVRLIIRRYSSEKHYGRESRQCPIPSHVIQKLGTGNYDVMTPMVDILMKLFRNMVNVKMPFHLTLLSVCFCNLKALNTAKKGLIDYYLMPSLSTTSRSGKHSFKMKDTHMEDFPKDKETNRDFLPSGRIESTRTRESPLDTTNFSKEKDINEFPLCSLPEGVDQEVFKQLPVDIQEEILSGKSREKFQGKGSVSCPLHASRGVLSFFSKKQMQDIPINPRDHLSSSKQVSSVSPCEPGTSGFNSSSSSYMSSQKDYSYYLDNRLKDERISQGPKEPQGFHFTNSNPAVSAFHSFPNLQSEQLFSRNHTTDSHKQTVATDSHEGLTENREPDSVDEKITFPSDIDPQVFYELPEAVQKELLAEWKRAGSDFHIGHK
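Pol iota at 10 nM preincubated 15 min with compounds at room temperature; reaction started with fluorescent substrate, 50 nM final. Fluorescence read kinetically at 0 and 10 min; buffer-only wells as negative control.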
* hit, by the source's call; ? = inconclusive; . = not tested or not shown; [ ] = remark or other dose. In the library only some 2.8% were active in any assay of this set; here they are far more common. Unless noted, calls follow the shape of the dose curve; as a rule, active = well fitted curve in the direction sought with a large enough effect; inconclusive = small, poorly fitted or top-dose-only effect, or another doubt; inactive = no such curve, though single readings can be large; an effect the other way counts as inactive or inconclusive.

SMILES	Pol kappa inh	PI5P4K alpha inh	FEN1 inhibitor	Pol eta inh	POLB inh	POLI inh
O=C(NCc1ccccn1)c1ccc(CNS(=O)(=O)c2ccc(F)cc2)cc1	-23.4%[60.1 µM]	0.4	-5.1%	-21.5%	-1.7%	6.7%
CCOc1ccc(C(=O)Nc2ccc(-c3nc4cc(CC)ccc4o3)cc2)cc1	-8.3%	.	-1.1%	-9.9%	-0.5%	89.1µM*
COc1cccc(CNC(=O)[C@@H](C)N2C(=O)N3CCc4c([nH]c5ccc(OC)cc45)C3(C)C2=O)c1 (some centres undefined)	8.7%	0.1	3.1%	-24.8%	41.4%	25.8%
COc1ccc(-c2ccc(/C=C3/C(=N)N4C(C)=CSC4=NC3=O)o2)c([N+](=O)[O-])c1	?	-9.5	?	?	?	17.8µM*
CN(C(=O)CSc1nc2ccc(NC(=O)c3ccc(F)cc3)cc2s1)c1ccccc1	-2.5%	.	-6.6%	-13.5%	10.8%	21.7%
Cc1ccc(-c2cn(CCN)c(-c3ccncc3)n2)cc1	-17.3%	6.9	-14.9%	-1.1%	.	31.6µM*
CCCNC(=O)c1ccc2nc(-c3ccccc3)c(-c3ccccc3)nc2c1	-3.6%	6.5	-7.9%	-12.5%	-16.4%	4.8%
COc1cc(OC)c2c(C)c(CC(=O)NCc3ccccc3OC)c(=O)oc2c1	-4.8%	.	1.6%	28.2µM*	-10.8%	3.0%
COc1ccc(-c2ccc(=O)n(CC(=O)NCc3ccco3)n2)cc1	-3.6%	-17.7	2.5%	?	50.1µM*	?
COc1cccc(C(=O)N2CCCCC2CCN2CCCCC2)c1 (centres undefined)	3.4%	.	3.6%	-15.3%	34.1%	14.1%
Clc1ccc2c(N/N=C/c3cccc(Br)c3)ccnc2c1	-11.4%	-69.4*	-12.6%	2.0%	31.6µM*	-12.1%
CC1CCN(c2ccc(C(=O)O)cc2N)CC1	-17.3%	?	-8.3%	17.8µM*	?	?
N#CCCSCc1ccc2oc(C(=O)O)cc2c1	-4.9%	.	7.8%	-1.4%	-1.3%	4.4%
Nc1ccccc1Nc1ccc([N+](=O)[O-])cc1[N+](=O)[O-]	0.1%	4.9	8.2%	-21.3%	2.4%	-3.5%
Cc1ccc(NC(=O)CCC(=O)N2CCC(C)CC2)c([N+](=O)[O-])c1	?	-1.0	13.9%	5.5%	35.9%	-6.1%
COC(=O)c1sc(N)c(C(=O)OC)c1COC(=O)C1CC(=O)N(Cc2ccco2)C1 (centres undefined)	-6.7%	.	4.4%	79.4µM*	11.2µM*	?
Cc1ccc(S(=O)(=O)N2CCC(C(=O)N3CCCCCCC3)CC2)cc1C	.	-19.3	.	-6.4%	.	.
CC(C)c1ccc(OCc2cc(=O)n3c(-c4ccccc4)csc3n2)cc1	-23.6%	.	11.6%	?	20µM*	?
O=C(COC(=O)Cc1ccsc1)Nc1cccc(Cl)c1	-16.1%	7.5	10.4%	-14.5%	.	-4.9%
CC(C)CNC(=O)COC(=O)c1c2c(nc3ccccc13)/C(=C/c1cccs1)CC2	-7.6%	-19.7	6.5%	?	17.8µM*	?
COc1ccc(O)c(/C=N/NC(=O)c2ccc(N3CCCC3=O)cc2)c1	-45.0%	3.2	-0.5%	-10.9%	10µM*	?
O=c1cc(-c2ccc(O)c(O)c2)oc2cc(OC3OC(CO)C(O)C(O)C3O)cc(O)c12 (centres undefined)	0.891µM*	.	.	.	.	.
CCOC(=O)c1ccc(N(CCC2CO2)S(=O)(=O)c2ccc(C)cc2)cc1 (centres undefined)	-11.4%	20.2	-12.0%	?	.	-17.7%
CC(=O)N1CCN(c2ccc(NCc3ccc(C)s3)cc2)CC1	-4.5%	-0.4	?	-16.0%	3.9%	50.1µM*
Cc1nnc(Sc2cc(NCCO)c([N+](=O)[O-])c3nonc23)s1	-20.7%	-17.9	39.8µM*	?	27.0%	?
SMILES	Pol kappa inh	PI5P4K alpha inh	FEN1 inhibitor	Pol eta inh	POLB inh	POLI inh
N#Cc1c(NC(=O)CN2CCCCC2)sc2c1CCC2	-12.4%	-24.8	3.0%	28.2µM*	?	?
N#C/C(=C\c1ccc(O)c(Br)c1)C(=O)NCc1ccccc1	2.1%	-29.8	-17.9%	-4.7%	-0.4%	27.1%
Cc1ccc(S(=O)(=O)C=CS(=O)(=O)c2ccc(C)cc2)cc1	.	-11.3	.	-1.8%	.	.
Cc1cccc(N2CSC3=C(C#N)C(c4ccc(C)o4)CC(=O)N3C2)c1 (centres undefined)	.	.	.	.	5.01µM*	.
COc1cccc2c1C(=O)c1ccc3ccccc3c1C2=O	-4.8%	13.7	-11.2%	?	2.5%	9.2%
Cc1ccc(C(=O)Nc2cc(S(=O)(=O)N3CCOCC3)ccc2N2CCCC2)cc1	-4.8%	-4.4	-1.4%	-25.1%	.	9.7%
CCOc1ccc(NC(=O)CSc2oc(-c3ccc(C)cc3)nc2S(=O)(=O)c2ccc(C)cc2)cc1	0.9%	.	1.0%	79.4µM*	3.16µM*	10.3%
CCOC(=O)c1cccc(NC(=O)N2Cc3ccccc3Oc3ncccc32)c1	-1.0%	.	-1.3%	.	3.7%	4.5%
CCc1nnc(NS(=O)(=O)c2ccc(N3C(=O)C4CC=C(Cl)CC4C3=O)cc2)s1 (centres undefined)	-17.4%	7.1	-15.2%	44.7µM*	26.8%	?
Cn1cc(C=O)c2cc(F)ccc21	-5.4%	0.1	22.1%	-11.0%	-2.9%	42.6%
Cc1cc(C)cc(C(=O)OCC(=O)NCc2ccco2)c1	?	-29.9	-13.1%	?	.	?
CC1(C(=O)NS(=O)(=O)c2ccc3c(c2)CCO3)CCN1C(=O)CCC1CCCC1 (centres undefined)	.	-1.0	.	.	.	.
COc1cccc(NC(=O)CSc2nc(C3CC3)nc3ccccc23)c1	3.0%	4.7	-7.8%	39.8µM*	-2.1%	?
Cn1ccc2cc(S(=O)(=O)N3CCCN(C(=O)Nc4ccccc4Br)CC3)ccc21	-12.4%[60.1 µM]	.	-0.9%	-8.0%	-2.1%	7.6%
COc1cc(/C=N/n2cnnc2-n2nc(C)cc2C)cc([N+](=O)[O-])c1O	4.5%	?	-1.5%	-1.0%	-24.1%	16.3%
Cc1ccc(-c2nnc3ccccc3c2C(=O)Nc2cccc(C(F)(F)F)c2)cc1	-14.9%	.	16.5%	-9.1%	0.3%	-15.6%
CCC(=O)N1CCc2cc(Br)cc(S(=O)(=O)N3CCN(c4ccc(C)cc4)C(C)C3)c21 (centres undefined)	-15.0%	.	10.3%	-13.9%	-14.6%	?
Cc1ccc(N2CCN(C(=O)c3nn(C)c4c3CSc3ccccc3-4)CC2C)cc1 (centres undefined)	3.4%	.	-3.5%	-25.4%	2.4%	19.0%
O=C(Cn1c(=O)n(Cc2ccco2)c(=O)c2c3c(sc21)CCCCC3)c1ccccc1	-35.5%	.	4.9%	?	10µM*	?
C[n+]1c(-c2ccccc2)cc2c(=Cc3ccc([N+](=O)[O-])cc3)c3ccccc3n21	-3.2%	?	-19.4%	6.8%	.	50.1µM*
O=C1COc2ccc(C(=O)COC(=O)/C=C/c3ccco3)cc2N1	?	?	-16.1%	?	.	44.7µM*
COCCCCCCCCCCCC(=O)O	3.0%[19.4 µM]	.	.	.	.	.
O=C(CN1C(=O)C2(SCC(=O)N2c2cccc(Cl)c2)c2ccccc21)NCCc1ccccc1 (centres undefined)	-11.5%	.	-2.1%	-9.1%	-22.6%	-13.5%
C/C=C/c1ccc(O)c(OC)c1	-10.5%	-0.4	-15.7%	3.0%	.	2.2%
